High-throughput results (PubChem)
GDH-TPI counter: inhibits GDH-TPI coupling enzymes, artifact for Mtb FBA screen; GDH-TPI coupled enzyme counterscreen, NADH absorbance; inhibition, % at 4.8 µM; 360,000 tested, 1.2% active; in the data active = inhibition above about 30%
UGM FP inh: Mtb UDP-galactopyranose mutase inhibition | P9WIQ1 | purified UGM, fluorescence polarization probe displacement | inhibition, % at 10 µM | 320,000 tested, 0.06% active | AID 504406; in the data active = inhibition above about 10%, passing the limit was not always enough
Rv3671c protease: Rv3671c (M. tuberculosis) protease inhibition; inhibition, % at 5.96 µM; 320,000 tested, 0.048% active; in the data active = inhibition above about 38%;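 note: extracellular domain of Rv3671c used as enzyme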
BH1578 lux ind: induces V. cholerae light production without autoinducers; V. cholerae BH1578 lux reporter, luminescence, 6 h; 350,000 tested, 0.16% active; activation, % at 18.7 µM; AID 588436; in the data active = activation mostly above about 9.7%, no sharp cut-off
Mtb FBA inh: inhibits M. tuberculosis FBA enzyme; inhibition, % at 1 µM; P9WQA3; purified M. tuberculosis FBA, fluorescence read-out; 360,000 tested, 2.3% active; AID 588726; in the data active = inhibition above about 27%
Target sequence (P9WQA3 whole entry, looked up): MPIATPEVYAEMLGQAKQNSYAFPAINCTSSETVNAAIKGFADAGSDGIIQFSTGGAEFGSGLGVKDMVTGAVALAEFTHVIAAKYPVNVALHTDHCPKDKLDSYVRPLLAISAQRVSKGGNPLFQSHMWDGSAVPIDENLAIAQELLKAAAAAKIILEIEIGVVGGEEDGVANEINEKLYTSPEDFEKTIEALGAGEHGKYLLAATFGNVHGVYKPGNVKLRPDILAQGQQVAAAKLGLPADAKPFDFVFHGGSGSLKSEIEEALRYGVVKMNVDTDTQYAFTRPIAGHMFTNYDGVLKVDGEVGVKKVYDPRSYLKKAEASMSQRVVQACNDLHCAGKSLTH
RecA splice inh: Mtb RecA intein splicing inhibition; AID 2221; cell-free RecA intein splicing, fluorescence; 290,000 tested, 0.75% active; P9WHJ3; inhibition, % (test concentration not listed); in the data active = inhibition above about 30%
GFP chromo cs: counter-screen GFP chromophore formation inhibition | AID 434968 | shares compounds with RecA splice inh | cell-free GFP chromophore formation, fluorescence | 2,100 tested, 83% active | EC50, µM; call rule not given here
Each line names hits and unclear results; the compound was inactive in the other large screens (follow-up assays come after a bar, where shown). Most compounds without a hit are left out; they make up all but 4.1% or so of the library.

C[C@@H]1CCCCO[C@H](CN(C)C(=O)Nc2cccc3ccccc23)[C@@H](C)CN([C@H](C)CO)C(=O)c2cc(NC(=O)c3ccccc3)ccc2O1	none (no result: UGM FP inh, Rv3671c protease, RecA splice inh)
CC1=NNC(=O)/C1=C\c1cn(-c2ccccc2)nc1-c1ccc(F)cc1	RecA splice inh 66 (no result: UGM FP inh, Rv3671c protease) | GFP chromo cs 2.5
Cc1[nH]nc2c1C(c1ccc(F)cc1)C(C#N)=C(N)O2 (configuration not stated)	none (no result: RecA splice inh)
O=S(=O)(Nc1ccc(NS(=O)(=O)c2ccccc2)c2ccccc12)c1ccccc1	none (no result: UGM FP inh, Rv3671c protease, RecA splice inh)
CCC(=O)OCCNc1cc(SCCC(=O)OC)c2nonc2c1[N+](=O)[O-]	RecA splice inh 45.3 | GFP chromo cs 26.2
O=c1[nH]c(Nc2ccc(F)cc2)cc2ccccc12	RecA splice inh 65 | GFP chromo cs 1.6
O=c1cc(-c2cccc([N+](=O)[O-])c2)[nH][nH]1	RecA splice inh 96 | GFP chromo cs 11
COc1ccc(C(C[N+](=O)[O-])c2c(C)[nH]n(-c3ccccc3)c2=O)cc1 (configuration not stated)	RecA splice inh 95 | GFP chromo cs 5.3
O=C(NCc1ccc2c(c1)OCO2)c1nc(S(=O)(=O)Cc2ccccc2F)ncc1Cl	RecA splice inh 37 | GFP chromo cs 8.9
CCOC(=O)/C=c1\s/c(=C(\C#N)C(N)=O)n(-c2ccccc2)c1=O	RecA splice inh 49 | GFP chromo cs 24
CC(C)NC(=S)NC1(C)CCS(=O)(=O)C1 (configuration not stated)	RecA splice inh 48 | GFP chromo cs inactive
COC(=O)c1ccc(NC(=O)CN2CCN(CC#N)CC2)cc1	none
CCc1nnc(NC(=O)c2nc(S(=O)(=O)Cc3ccc(C)cc3)ncc2Cl)s1	RecA splice inh 76.3 | GFP chromo cs 19.6
Cc1oc2c(c1C(=O)NCc1cccnc1)C(=O)c1ccccc1C2=O	RecA splice inh 75 (no result: GDH-TPI counter, BH1578 lux ind, Mtb FBA inh) | GFP chromo cs 0.62
Cc1ccc(NC2=C/C(=N/S(=O)(=O)c3cccs3)c3ccccc3C2=O)cc1	RecA splice inh 31 | GFP chromo cs 0.14
COc1cc(C2(c3ccc(O)c(OC)c3)C(=O)Nc3c(Br)cc(Br)cc32)ccc1O	RecA splice inh 48.9 | GFP chromo cs 12.4
O=C(O)COc1ccc(C(=O)c2ccccc2)cc1	none
O=C(O)CN1C(=O)/C(=C\c2cccc(OC(=O)c3ccco3)c2)SC1=S	RecA splice inh 31 | GFP chromo cs inactive
COc1ccc(/C=C2\SC(=O)N(CCNC(=O)C3CC(=O)N(c4ccccc4)C3)C2=O)cc1 (configuration not stated)	none
CC(Cc1c[nH]c2ccccc12)C(=O)N1CCN(c2ccccc2F)CC1 (configuration not stated)	none
O=C(NCc1ccc2c(c1)OCO2)c1nc(S(=O)(=O)Cc2ccccc2)ncc1Cl	RecA splice inh 53 | GFP chromo cs 14
N#CC1=C(N)OC2=C(C(=O)CCC2)[C@]12C(=O)N(CC(N)=O)c1ccccc12	none
COc1ccc(-c2nn(Cc3ccccc3)cc2C(=O)N2CCN(c3ncccn3)CC2)cc1	none (no result: RecA splice inh)
CC(=O)c1ccc(Nc2cc(C)nc3c(C)cc(C)cc23)cc1	none
C[C@H](CO)N1C[C@H](C)[C@H](CN(C)Cc2ccncc2)Oc2ccc(NC(=O)Nc3ccc(C(F)(F)F)cc3)cc2CC1=O	none (no result: RecA splice inh)
N#Cc1cccc(S(=O)(=O)NNC(=O)C23CC4CC(CC(C4)C2)C3)c1	none (no result: RecA splice inh)
Nc1ccc2nc(CCCCCCCCc3nc4ccc(N)cc4[nH]3)[nH]c2c1	none
O=c1[nH]c2ccc(Cl)cc2c(-c2ccccc2)c1SC(=S)N1CCCCC1	RecA splice inh 40 | GFP chromo cs inactive
CCNC(=O)N1CCCC(C(=O)c2ccc3cc(OC)ccc3c2)C1 (configuration not stated)	none
CCCCCCCCCCOC(=O)Cn1c(COc2ccc(Cl)cc2)[n+](C)c2ccccc21	none
Cc1[nH]n(-c2ccccc2)c(=O)c1/C=N\NC(=O)C1COc2ccccc2O1 (configuration not stated)	RecA splice inh 38 | GFP chromo cs inactive
O=[N+]([O-])c1cc(C(F)(F)F)cc([N+](=O)[O-])c1NCCNC(=S)Nc1ccc(Cl)c(Cl)c1	RecA splice inh 30.3 | GFP chromo cs inactive
O=C(OCC(=O)N1CCCC1)c1cc(Cl)ccc1Cl	none
Cc1ccc(-n2nc(C)c3c2OC(N)=C(C#N)C3c2cccs2)cc1 (configuration not stated)	RecA splice inh 65.2 | GFP chromo cs 4.99
Cc1ccccc1Nc1cc2ccccc2c(=O)[nH]1	RecA splice inh 71 | GFP chromo cs inconclusive
COc1ccccc1[C@@H]1C(c2cccc(C)c2)=NN(c2ccc(Br)cc2)[C@H]1C(=O)N1CCOC1=O	none (no result: UGM FP inh, Rv3671c protease, RecA splice inh)
Cc1nc2ccccc2n1CCC(=O)O	none
O=C(NCC(c1ccco1)N1CCCCC1)c1cnc(Cl)c(Cl)c1 (configuration not stated)	none (no result: RecA splice inh)
O=C(CCl)Nc1cccc(S(=O)(=O)N2CCCCCC2)c1	RecA splice inh 44 | GFP chromo cs 33
CCOC(=O)CN1C(=O)N[C@@H](c2cccc(C(F)(F)F)c2)C(C(C)=O)=C1C	RecA splice inh 35 | GFP chromo cs inactive
CCC(CC)C1C(C#N)=C(N)Oc2n[nH]c(-c3ccccc3)c21 (configuration not stated)	none
O=c1c(Cl)nc2cc(Cl)ccc2n1CCNc1ncc(C(F)(F)F)cc1Cl	RecA splice inh 67.1 | GFP chromo cs 0.31
N#CC1=C(N)Oc2n[nH]c(-c3ccccc3)c2C1c1ccsc1 (configuration not stated)	RecA splice inh 86 | GFP chromo cs 31
CCN(CC(=O)NCc1cccs1)C(=O)Cc1ccc(Cl)c(Cl)c1	none (no result: RecA splice inh)
CCN(CCNCC(O)COc1ccccc1C(C)C)c1cccc(C)c1 (configuration not stated)	none
Cc1ccc(COc2ccc(CNCCCN3CCCCCC3=O)cc2)cc1	none
CCCOC1CCCN(C(=O)c2ccc(OC)c(OC3CCN(C(C)C)CC3)c2)C1 (configuration not stated)	none
O=C1c2cc(CO)cc(O)c2C(=O)c2c(O[C@@H]3OC(CO)[C@@H](O)[C@@H](O)[C@@H]3O)cccc21 (some centres not stated)	none
COc1ccc(OC)c(C(=O)NC(CC(N)=O)c2ccc(NCCN3CCCCC3)c([N+](=O)[O-])c2)c1 (configuration not stated)	none
C=CCc1cccc(C=Nc2c[nH]c(=O)[nH]c2=O)c1O	none (no result: RecA splice inh) | GFP chromo cs inactive
O=c1c(Cl)c(Cl)cnn1Cc1ccccc1Cl	RecA splice inh 38 (no result: GDH-TPI counter, BH1578 lux ind, Mtb FBA inh) | GFP chromo cs 20
CCc1[nH]nc2c1C1(CCN(C(=O)c3ccccc3)CC1)C(C#N)=C(N)O2	RecA splice inh 66.5 | GFP chromo cs 29.1
CC(=O)Nc1ccc(NC(=O)CSc2ncc(C(=O)Nc3ccccc3)c(=O)n2C)cc1	RecA splice inh 31 | GFP chromo cs 0.11
CCOC(=O)C1C2C=CC(CC2)N1c1ccccc1 (configuration not stated)	none
CC(C)C1Cc2[nH]c(=S)[nH]c(=O)c2C(c2ccc(F)cc2)O1 (configuration not stated)	none (no result: GDH-TPI counter, UGM FP inh, Rv3671c protease, BH1578 lux ind, RecA splice inh)
COc1ccc(C(O)c2nc(-c3ccoc3)cs2)cc1 (configuration not stated)	none (no result: UGM FP inh, Rv3671c protease, RecA splice inh)
Cn1nc(-c2ccccn2)nc2c(=O)n(C)c(=O)nc1-2	RecA splice inh 95 | GFP chromo cs 0.41
CC(OC(=O)c1cccs1)C(=O)NC1CC1 (configuration not stated)	none
Nc1c(N(CCO)C(=O)c2ccccc2OCc2ccccc2Cl)c(=O)[nH]c(=O)n1Cc1ccccc1	none (no result: UGM FP inh, Rv3671c protease, RecA splice inh)
